# Reference: PubChem BioAssay AID1159580 (chemical genetic matrix, 2015)
# About 2,000 (36%) of roughly 5,500 compounds were called active. Roughly 18% stayed inconclusive and do not appear here. Some of the results follow. Unmarked numbers belong to inactive results. No stated cut-off is given here; in the data, active means normalized growth mostly below about 0.91 (no sharp cut-off); inconclusive means no clear call, values can overlap the other calls; inactive means mostly above about 0.92.
# Assay: chemical genetic growth profiling, strain panel (AID 1159580);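 further: tested at 20 µM; growth read once vehicle control cultures reached saturation at 30 °C; 1 = growth at the plate median or of vehicle wells; lower values mean less growth of the strain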
# Details: S. cerevisiae deletion strains, growth OD
compound,measurement,setting,value
COC(=O)[C@]1(C)CC[C@]2(C)CC[C@]3(C)C4=CC=C5C(=CC(=O)C(O)=C5C)[C@]4(C)CC[C@@]3(C)[C@@H]2C1,normalized growth,"locus YAL013W, strain DEP1, hits give low values",0.592 (active)
same,normalized growth,"locus YAL021C, strain ccr4, hits give low values",0.878 (active)
same,normalized growth,"locus YAL026C, strain drs2, hits give low values",0.592 (active)
same,normalized growth,"locus YAL030W, strain snc1, hits give low values",0.823 (active)
same,normalized growth,"locus YBL061C, strain skt5, hits give low values",0.635 (active)
same,normalized growth,"locus YBR009C, strain hhf1, hits give low values",0.691 (active)
same,normalized growth,"locus YBR021W, strain FUR4, hits give low values",1.02
same,normalized growth,"locus YBR023C, strain chs3, hits give low values",0.595 (active)
same,normalized growth,"locus YBR171W, strain sec66, hits give low values",0.949
same,normalized growth,"locus YBR229C, strain ROT2, hits give low values",0.905 (active)
same,normalized growth,"locus YBR231C, strain swc5, hits give low values",0.503 (active)
same,normalized growth,"locus YBR279W, strain paf1, hits give low values",0.755 (active)
same,normalized growth,"locus YCL011C, strain gbp2, hits give low values",0.723 (active)
same,normalized growth,"locus YCL016C, strain dcc1, hits give low values",0.827 (active)
same,normalized growth,"locus YCL029C, strain bik1, hits give low values",0.94
same,normalized growth,"locus YCL069W, strain vba3, hits give low values",0.775 (active)
same,normalized growth,"locus YCR088W, strain abp1, hits give low values",0.864 (active)
same,normalized growth,"locus YDL005C, strain med2, hits give low values",0.956
same,normalized growth,"locus YDL035C, strain GPR1, hits give low values",0.703 (active)
same,normalized growth,"locus YDL040C, strain nat1, hits give low values",0.996
same,normalized growth,"locus YDL074C, strain BRE1, hits give low values",0.622 (active)
same,normalized growth,"locus YDL101C, strain DUN1, hits give low values",0.648 (active)
same,normalized growth,"locus YDL134C, strain PPH21, hits give low values",0.755 (active)
same,normalized growth,"locus YDL185W, strain tfp1, hits give low values",0.91
same,normalized growth,"locus YDL192W, strain arf1, hits give low values",0.889 (active)
same,normalized growth,"locus YDR001C, strain nth1, hits give low values",0.922 (active)
same,normalized growth,"locus YDR069C, strain doa4, hits give low values",0.514 (active)
same,normalized growth,"locus YDR101C, strain arx1, hits give low values",0.935
same,normalized growth,"locus YDR137W, strain rgp1, hits give low values",0.693 (active)
same,normalized growth,"locus YDR150W, strain NUM1, hits give low values",0.835 (active)
same,normalized growth,"locus YDR159W, strain sac3, hits give low values",0.621 (active)
same,normalized growth,"locus YDR162C, strain NBP2, hits give low values",0.419 (active)
same,normalized growth,"locus YDR195W, strain ref2",1.24 [resistant] (active)
same,normalized growth,"locus YDR297W, strain sur2, hits give low values",0.646 (active)
same,normalized growth,"locus YDR318W, strain mcm21, hits give low values",0.852 (active)
same,normalized growth,"locus YDR334W, strain swr1, hits give low values",0.553 (active)
same,normalized growth,"locus YDR335W, strain msn5, hits give low values",0.733 (active)
same,normalized growth,"locus YDR388W, hits give low values",0.96
same,normalized growth,"locus YDR392W, strain spt3, hits give low values",0.149 (active)
same,normalized growth,"locus YDR502C, strain sam2, hits give low values",0.878 (active)
same,normalized growth,"locus YEL003W, strain gim4, hits give low values",0.841 (active)
same,normalized growth,"locus YEL037C, strain rad23, hits give low values",0.814 (active)
same,normalized growth,"locus YEL061C, strain CIN8 (second series), hits give low values",0.784 (active)
same,normalized growth,"locus YEL061C, strain CIN8, hits give low values",0.76 (active)
same,normalized growth,"locus YER015W, strain faa2, hits give low values",0.687 (active)
same,normalized growth,"locus YER016W, strain bim1, hits give low values",0.78 (active)
same,normalized growth,"locus YER110C, hits give low values",0.986
same,normalized growth,"locus YER111C, strain swi4, hits give low values",0.573 (active)
same,normalized growth,"locus YER155C, strain BEM2 (second series), hits give low values",0.572 (active)
same,normalized growth,"locus YER155C, strain BEM2, hits give low values",0.846 (active)
same,normalized growth,"locus YER167W, strain BCK2, hits give low values",0.837 (active)
same,normalized growth,"locus YFR010W, strain ubp6, hits give low values",0.777 (active)
same,normalized growth,"locus YGL078C, strain dbp3, hits give low values",0.944
same,normalized growth,"locus YGL086W, strain mad1, hits give low values",0.921 (active)
same,normalized growth,"locus YGL167C, strain pmr1, hits give low values",0.881 (active)
same,normalized growth,"locus YGL173C, strain kem1, hits give low values",0.439 (active)
same,normalized growth,"locus YGL227W, strain vid30, hits give low values",0.879 (active)
same,normalized growth,"locus YGL240W, strain doc1, hits give low values",0.874 (active)
same,normalized growth,"locus YGL248W, strain PDE1, hits give low values",0.675 (active)
same,normalized growth,"locus YGL253W, strain hxk2, hits give low values",0.584 (active)
same,normalized growth,"locus YGR135W, strain pre9, hits give low values",0.843 (active)
same,normalized growth,"locus YGR252W, strain gcn5, hits give low values",0.932
same,normalized growth,"locus YHR013C, strain ard1, hits give low values",0.597 (active)
same,normalized growth,"locus YHR027C, strain rpn1, hits give low values",0.514 (active)
same,normalized growth,"locus YHR030C, strain SLT2, hits give low values",0.736 (active)
same,normalized growth,"locus YHR079C, strain IRE1 (second series), hits give low values",0.977
same,normalized growth,"locus YHR094C, strain hxt1, hits give low values",0.965
same,normalized growth,"locus YHR129C, strain ARP1, hits give low values",0.693 (active)
same,normalized growth,"locus YHR142W, strain chs7, hits give low values",0.488 (active)
same,normalized growth,"locus YHR200W, strain rpn10, hits give low values",0.929
same,normalized growth,"locus YIL066C, strain RNR3, hits give low values",0.523 (active)
same,normalized growth,"locus YIL073C, strain SPO22, hits give low values",0.531 (active)
same,normalized growth,"locus YIL125W, strain kgd1, hits give low values",0.892 (active)
same,normalized growth,"locus YIR030C, strain dcg1, hits give low values",0.961
same,normalized growth,"locus YJL092W, strain hpr5, hits give low values",0.836 (active)
same,normalized growth,"locus YJL095W, strain BCK1 (second series), hits give low values",0.615 (active)
same,normalized growth,"locus YJL095W, strain BCK1, hits give low values",0.634 (active)
same,normalized growth,"locus YJL115W, strain asf1, hits give low values",0.884 (active)
same,normalized growth,"locus YJL129C, strain trk1, hits give low values",0.625 (active)
same,normalized growth,"locus YJL134W, strain LCB3, hits give low values",0.921 (active)
same,normalized growth,"locus YJL154C, strain vps35, hits give low values",0.907 (active)
same,normalized growth,"locus YJL164C, strain tpk1, hits give low values",0.616 (active)
same,normalized growth,"locus YJL166W, strain qcr8, hits give low values",0.509 (active)
same,normalized growth,"locus YJL168C, strain set2, hits give low values",0.968
same,normalized growth,"locus YJL187C, strain SWE1 (second series), hits give low values",0.455 (active)
